An excerpt weighted towards active compounds, which were near 17% of everything screened.
TDP1 inh – TDP1 (human) enzyme inhibition; recombinant TDP1, AlphaScreen DNA substrate cleavage; AID 485290; Potency, µM (highest dose often 130 µM), without a hit: at the highest dose activity change, negative = inhibition, actives largely listed as inhibitors; Q9NUW8; actives 0.28% (n = 350,000); further: on the % scale 0 is the no-effect control and ±100 the full control effect; nearly all actives have a fitted effect of over 40% in size
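Signal: AlphaScreen proximity between streptavidin donor and anti-FITC acceptor beads on intact substrate. Reaction: Tdp1 1 nM, substrate 15 nM final, 5 min RT after 15 min compound preincubation.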
TDP1 cell CPT – growth inhibition of DT40 Tdp1-/-;hTDP1 cells with camptothecin (screen for TDP1 inhibitors); chicken DT40 Tdp1-/-;hTDP1 cells + 20 nM CPT, ATP luminescence, 48 h; Potency, µM (highest dose often 46.2 µM), for the others: at the top dose activity change, negative = growth inhibition, actives largely listed as inhibitors; actives 12% (n = 420,000); AID 686979; further: on the % scale 0 is the no-effect control and ±100 the full control effect; nearly all actives have a fitted effect of over 55% in size
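Chicken DT40 Tdp1-/- cells complemented with human TDP1, 400 cells/well, exposed to compounds plus 20 nM camptothecin for at least 48 h at 37 C; viability read as ATP content by CellTiter-Glo luminescence.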
ClpP mod – qHTS Assay for Activators of ClpP. Potency, µM (titrated, usually from 57.5 µM), for inactives: at the top dose activity change, negative = active. actives 1.9% (n = 340,000). purified B. subtilis ClpP, FRET peptide cleavage, 20 min. ATP-dependent Clp protease proteolytic subunit (Bacillus subtilis (strain 168)), P80244. AID 651965, 2013; active means well fitted falling curve with a large enough effect; inconclusive means small, poorly fitted or top-dose-only effect; inactive means no such curve, though single readings can be large or run the other way; further: the source files actives as falling curves though it sought activators and does not explain the sign; nearly all actives have a fitted effect of over 65% in size
Target sequence (P80244 whole entry, looked up): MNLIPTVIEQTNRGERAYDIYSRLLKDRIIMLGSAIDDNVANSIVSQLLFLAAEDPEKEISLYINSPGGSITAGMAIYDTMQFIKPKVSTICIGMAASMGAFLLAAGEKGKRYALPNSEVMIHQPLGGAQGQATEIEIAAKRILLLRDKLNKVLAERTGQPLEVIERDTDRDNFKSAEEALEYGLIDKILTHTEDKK
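ClpP 10 microg/mL final, pH 8 Tris/KCl buffer with BSA, glycerol, Tween-20; compound pinned in; FRET-FV substrate; RT 20 min; Ex320/Em430; ΔFRET vs ADEP 5.8 microM, DMSO, no enzyme.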
DT40 TDP1 no CPT – qHTS for Inhibitors of human tyrosyl-DNA phosphodiesterase 1 (TDP1): qHTS in cells in absence of CPT; DT40 Tdp1-/- hTDP1 cells, no CPT, ATP luminescence, 48 h; Potency, µM (doses to about 46.2 µM), inactives show at the highest dose activity change, negative = growth inhibition, most hits filed as inhibitors; actives 15% (n = 420,000); AID 686978, 2013; further: on the % scale 0 is the no-effect control and ±100 the full control effect; nearly all actives have a fitted effect of over 55% in size
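Cells were dispensed at 400 per well, compounds added by pin tool, plates incubated ≥48 hr at 37 °C, then CellTiter-Glo added for 30 min at room temperature before luminescence reading. Line: DT40 Tdp1-/- complemented with hTDP1; camptothecin omitted.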
An asterisk follows results filed as active; ? = inconclusive; . = no result given. Unless noted, the call rests on the fitted dose curve; in most records, active means well fitted curve in the direction sought with a large enough effect; inconclusive means small, poorly fitted or top-dose-only effect, or another doubt; inactive means no such curve, though single readings can be large; an effect the other way counts as inactive or inconclusive. Potency means the concentration at half of the fitted maximal effect.

SMILES | TDP1 inh | TDP1 cell CPT | ClpP mod | DT40 TDP1 no CPT
COC(=O)[C@@H]1CCCN1C(=O)c1c(OC)cc(=O)n2c1CCN(Cc1ccc3nsnc3c1)CC2 | . | 1% | . | -15%
CC(=O)Nc1c2c(nn1-c1ccccc1C)CS(=O)(=O)C2 | . | 2% | . | 6%
C/C(=N\Nc1nc(-c2ccccc2O)nc2ccccc12)c1ccccc1 | 5% | ? | . | 7.3µM*
CCCC(=O)n1nc(-c2ccc(C)cc2)nc1NCc1ccco1 | 3% | 11% | -2% | -7%
CC1=C(C(=O)N(C(C)C)C(C)C)CC(CC(=O)NCc2cccs2)C(=O)N1CCC1=CCCCC1 (stereo not given) | . | ? | 0% | ?
Nc1ncccc1OCc1cccc(C(F)(F)F)c1 | 11% | -18% | . | 6.5µM*
CCc1nn(CC(=O)NCc2ccc(OC)cc2OC)c(=O)c2cc3c(OC)cccc3n12 | 0% | 6% | ? | -8%
CCCCOCCCNC(=O)C[C@@H]1C[C@@]2(C(=O)OC)CC(C)(C)CC=C2N(CCc2ccc(OC)c(OC)c2)C1=O | . | ? | 1% | 15µM*
CN(CC(=O)NCc1ccccn1)S(=O)(=O)c1cc(Cl)ccc1Cl | . | -25% | -1% | -8%
COc1ccc(NC(=O)c2cc(-c3cc(Cl)ccc3OC)n[nH]2)c(C)c1 | . | ? | -1% | 18µM*
COc1ccc(Oc2coc3cc(OC(=O)/C=C/c4ccccc4)ccc3c2=O)cc1 | 4% | 0% | 25µM* | -8%
Cc1cc(C)c(-c2csc(NC(=O)C3=COCCO3)n2)cc1C | 2% | 23µM* | -2% | 21µM*
Cc1cc(NCCCN(C)C)n2nc(-c3cccs3)cc2n1 | 2% | -2% | 28µM* | ?
Cc1ccc(S(=O)(=O)n2nc(-c3ccccc3)nc2NCc2ccccc2Cl)cc1 | 2% | ? | -1% | ?
C(=C\c1ccccc1)/CN1CCN(C(c2ccccc2)c2nnnn2Cc2ccccc2)CC1 (stereo not given) | . | 29µM* | 1% | ?
COC(=O)C1=C(N)N(c2ccccc2C(F)(F)F)C2=C(C(=O)CCC2)C1c1ccc2c(c1)OCO2 (stereo not given) | 0% | 23µM* | 26% | ?
Cc1ccc(NS(=O)(=O)c2ccc(C(=O)NC3CCN(Cc4ccccc4)CC3)cc2)cc1 | 0% | 15µM* | -2% | 15µM*
Cc1sc(NC(=O)c2ccco2)c(C(c2cccnc2)N2CCCC2)c1C (stereo not given) | 7% | 2.9µM* | -3% | 2.3µM*
Cc1cc(C(=O)NC(C)C2CCCO2)no1 (stereo not given) | -4% | -24% | -1% | 0%
CC(=O)c1ccccc1NS(=O)(=O)c1cc2c(cc1C)NC(=O)CO2 | 3% | -6% | 0% | 1%
CCO[C@H]1OC(C(=O)N2CCN(Cc3ccccc3)CC2)=C[C@@H](C2CCCCC2)[C@@H]1CCCO | 3% | 9.2µM* | 3% | 9.2µM*
Cc1cccc(C(=O)NC(C(=O)Nc2cccc(S(=O)(=O)N3CCCC3)c2)C(C)C)c1 (stereo not given) | -3% | ? | 1% | ?
CCN(CC1COc2ccccc2O1)C(=S)NCCCN(C)C (stereo not given) | -3% | 16µM* | 2% | 18µM*
Cc1ccc(S(=O)(=O)C=CS(=O)(=O)c2ccc(C)cc2)cc1 | . | 1µM* | 3% | 0.73µM*
CCCSc1nn2c(=O)c3ccccc3nc2s1 | 0% | 18µM* | ? | -22%
COCc1c(C(=O)N2CCN(Cc3nc4ccccc4s3)CC2)oc2ccccc12 | -4% | ? | -3% | ?
CC(C)CN1CCC2(CC1)CCN(C(=O)c1cnccn1)CC2 | . | 9% | . | -4%
CCOC(=O)C1CCN(C(=O)Cn2nc(CC)n3cccc3c2=O)CC1 | 2% | ? | -1% | ?
Cn1cc(C(=O)c2ccccc2)cc1-c1nc2ccccc2n1C | 7% | ? | -7% | 18µM*
COc1cc(/C=C2/C(=N)N3N=C(CC(=O)N4CCOCC4)SC3=NC2=O)ccc1OCc1ccc(F)cc1 | 6% | -11% | -8% | 16%

Screens deposited in PubChem by National Center for Advancing Translational Sciences (NCATS).
